Compound activity as filed in PubChem BioAssay.
Most compounds without a hit are left out; they make up all but 2.2% or so of the library.
CF NFkB block: cystic fibrosis NF-kB activation inhibition. KKLEB NF-kB-GFP reporter, PAF-induced, GFP fluorescence overnight. inhibition, % at 5 µM. 360,000 tested, 0.86% active;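 active = at least 50% inhibition at 5 µM, scaled per plate between neutral and stimulator controls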;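 note: PAF is a Pseudomonas aeruginosa culture filtrate used as stimulus; plate controls were PAF-stimulated DMSO wells for no effect and unstimulated DMSO wells for full effect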
PPC-1+TRAIL kill: compounds killing PPC-1 cancer cells with TRAIL present (potentiator screen, no TRAIL-free arm). PPC-1 cells + TRAIL, ATPLite viability luminescence. cell killing (% activity), % at 4 µM or 5 µM. 220,000 tested, 0.41% active. AID 1443;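 active = cell killing above 50% in the first pass at 4 µM, then a duplicate retest at 5 µM averaging 50% or more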;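 note: plate controls were cells with TRAIL plus DMSO for no effect and medium-only wells lacking cells for full effect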
hiPSC survival: enhancers of human iPSC single-cell survival. 360,000 tested, 0.044% active. hiPSC single-cell survival, ATPlite luminescence; 100% = ROCK inhibitor wells, 0% = DMSO. survival enhancement, % at 20 µM; in the data active = survival enhancement above about 18%;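 note: cells exposed to compounds for 16 hours before the ATP read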
C8 TRAIL sens: caspase-8 TRAIL sensitization; NB7+C8 cells + TRAIL, ATPlite viability luminescence; 360,000 tested, 1% active; AID 624354; inhibition (viability loss, TRAIL sensitization), % at 10 µM;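 active = compounds causing at least 50% loss of cell viability in the single-dose screen, relative to plate controls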
KKLEB tox: reduces viability of KKLEB cystic fibrosis airway cells | KKLEB CF airway cells viability, ATPlite luminescence, overnight; stronger effect = lower value; cells stimulated with P. aeruginosa culture filtrate | activity change (cytotoxicity), % at 5 µM | 360,000 tested, 0.36% active;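 active = corrected activity change at or below -50% at 5 µM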
HIF-2a block: HIF-2a inhibition; 786-0 RCC cells HIF-2a reporter, luciferase luminescence, overnight; inhibition, % at 18.8 µM; 360,000 tested, 0.72% active; AID 624352;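 active = inhibition of the luminescence signal of 40% or more relative to plate controls, in a single-dose primary screen at 18.75 µM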
Mdm2 MdmX conf: confirmation of inhibitors of human Mdm2/MdmX interaction, set 2; shares compounds with HIF-2a block; SaOS-2 split-luciferase Mdm2/MdmX complementation, luminescence; inhibition, % at 8 µM; 740 tested, 99% active; AID 504601;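 active = mean inhibition of the luminescence signal across two replicates at or above 26 percent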
Target sequence (O15151 whole entry, looked up): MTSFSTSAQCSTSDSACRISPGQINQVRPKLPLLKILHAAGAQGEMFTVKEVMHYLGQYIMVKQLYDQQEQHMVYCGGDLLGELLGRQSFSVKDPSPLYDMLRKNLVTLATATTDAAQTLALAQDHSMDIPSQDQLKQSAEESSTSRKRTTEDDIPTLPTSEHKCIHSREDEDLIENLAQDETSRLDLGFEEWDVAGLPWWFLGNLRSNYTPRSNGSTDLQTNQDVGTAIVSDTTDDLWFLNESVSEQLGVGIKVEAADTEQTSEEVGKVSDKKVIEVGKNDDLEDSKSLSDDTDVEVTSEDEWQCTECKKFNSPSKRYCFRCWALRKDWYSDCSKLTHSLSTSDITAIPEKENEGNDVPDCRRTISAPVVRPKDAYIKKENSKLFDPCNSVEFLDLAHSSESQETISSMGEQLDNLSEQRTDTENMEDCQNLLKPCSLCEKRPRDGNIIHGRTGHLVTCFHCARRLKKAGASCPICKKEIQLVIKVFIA
Target sequence (Q00987 whole entry, looked up): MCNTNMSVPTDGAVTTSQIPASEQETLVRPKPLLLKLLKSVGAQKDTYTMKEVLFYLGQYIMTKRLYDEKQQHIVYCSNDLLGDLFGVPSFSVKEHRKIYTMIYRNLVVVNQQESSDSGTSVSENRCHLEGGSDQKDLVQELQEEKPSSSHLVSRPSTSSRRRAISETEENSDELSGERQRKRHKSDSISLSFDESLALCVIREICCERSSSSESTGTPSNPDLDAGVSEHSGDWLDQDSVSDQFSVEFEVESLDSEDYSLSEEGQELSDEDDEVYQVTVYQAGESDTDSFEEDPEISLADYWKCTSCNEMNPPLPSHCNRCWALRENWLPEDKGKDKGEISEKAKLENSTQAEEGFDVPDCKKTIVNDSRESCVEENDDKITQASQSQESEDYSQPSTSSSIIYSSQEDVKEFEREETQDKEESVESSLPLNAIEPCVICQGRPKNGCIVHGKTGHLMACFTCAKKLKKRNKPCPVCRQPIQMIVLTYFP
HIF-2a conf: confirmation of HIF-2a inhibitors. shares compounds with HIF-2a block. 786-0 RCC cells, HIF-2a luciferase reporter luminescence, overnight. inhibition, % at 18.8 µM. 1,800 tested, 56% active;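 active = mean inhibition across four replicates of at least 40 percent at the single tested concentration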
HIF-1a cs: HIF-1a inhibition counter-screen for HIF-2a hits; shares compounds with HIF-2a block; MiaPaCa-2 HIF-1a luciferase reporter, desferoxamine, overnight; inhibition, % at 18.8 µM; 1,800 tested, 72% active; AID 651589;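 active = mean inhibition of the reporter signal across four replicates at the single tested dose of 50% or more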
* marks the source's active call; other numbers are inactive results; x = not tested or not shown.

SMILES | CF NFkB block | PPC-1+TRAIL kill | hiPSC survival | C8 TRAIL sens | KKLEB tox | HIF-2a block | HIF-2a conf | HIF-1a cs | others
CCC(C(=O)Nc1ccsc1C(=O)OC)c1ccccc1 (configuration not stated) | -13.6 | 8.2 | -0.3 | -3.7 | 2.6 | 2.8 | x | x
CCOC(=O)C1CCN(c2cc3c(cc2NC(=O)c2ccccc2)n(C)c(=O)n3C)CC1 | 11.9 | x | -0.4 | 6.8 | -12.6 | 8.9 | x | x
COc1ccc(CC(=O)Nc2cccc(-c3nnc(-c4cccc(C)c4)o3)c2)cc1OC | 4.3 | 25.7 | 4.1 | 3.3 | -0.1 | -81.9 | x | x
CCOC(=O)[C@H]1[C@H]2COc3ccc(OC)cc3[C@@H]2N2C(=O)c3cc(OC)c(OC)cc3NC(=O)[C@@]12C | 0.8 | x | -1.8 | 5.0 | 3.7 | -2.9 | x | x
O=C(c1ccccc1)N1CCSc2sccc2C1=O | 22.3 | 16.6 | 2.2 | 7.6 | -11.5 | 65.3* | 71.1* | -16.2
CCCCNc1nc(=S)n(-c2ccccc2)c(C)c1C(C)=O | 7.4 | 12.4 | 0.3 | 12.4 | 1.5 | 51.0* | -12.3 | 30.2
CCOC(=O)C1CCN(C(=O)CN(C)S(=O)(=O)c2ccc3c(c2)c(=O)n(C)c(=O)n3C)CC1 | -1.4 | x | 0.3 | -3.1 | 1.1 | 16.1 | x | x
O=C(Nc1cc(F)ccc1F)N1CCN(c2ccnc3cc(Cl)ccc23)CC1 | 7.2 | 26.7 | 1.3 | 4.7 | -4.1 | 32.1 | x | x
COc1cc2c(cc1OC)C(c1cc(Br)ccc1F)N(C(=O)CCl)CC2 (configuration not stated) | 105.3* | x | 20.6* | 94.6* | -68.4* | 89.7* | 97.3* | 103.2* | Mdm2 MdmX conf=103.2*
O=C1CCCC/C1=C/Nc1cccc(C(F)(F)F)c1 | -3.2 | 31.5 | -0.3 | 1.7 | 20.0 | -59.1 | x | x
COc1ccc(C(=O)Nc2nnc(Cc3ccccc3)s2)c(OC)c1 | -1.8 | x | 0.2 | 1.2 | -1.8 | -111.0 | x | x
CC(=O)c1ccc(N2C(=O)CC(N3CCN(S(=O)(=O)c4ccc(C)c(C)c4)CC3)C2=O)cc1 (configuration not stated) | 7.7 | x | -1.3 | 1.4 | -7.8 | 1.6 | x | x
O=C(CCc1nc2ccccc2c(=O)[nH]1)N1CCN(S(=O)(=O)c2cccc(F)c2)CC1 | 7.1 | x | -0.3 | -8.1 | -10.8 | 3.1 | x | x
C=CCSc1nnc(NC(=O)c2nc(SCC)ncc2Cl)s1 | -14.7 | -19.2 | -1.5 | -5.6 | 22.2 | 17.8 | x | x
O=C(Cn1ncc(Cl)c(Cl)c1=O)N1CCOCC1 | 47.7 | 18.1 | 0.9 | -2.6 | -10.4 | 83.9* | -25.5 | 105.5*
CCCOc1ccc(C(=O)C(CN2CCCC2)c2ccccc2)cc1 (configuration not stated) | 38.5 | 16.3 | -3.1 | 9.7 | -61.0* | 85.5* | -17.7 | 103.9*
COc1ccc2oc(=O)c(-c3nnc(NCc4ccco4)s3)cc2c1 | -16.0 | 5.1 | 0.9 | 12.1 | 7.0 | -195.4 | x | x
CCc1ccc(-c2nc(CSCC(=O)NCc3ccco3)c(C)o2)cc1 | -9.5 | 16.7 | -1.8 | 3.1 | -4.8 | 40.5* | 43.9* | 38.5
CN1C(=O)N(CC(=O)N2CCN(S(=O)(=O)c3ccc4c(c3)CCC4)CC2)C(=O)C12CCCCC2 | 9.9 | x | -0.3 | 0.7 | -4.7 | 11.0 | x | x
Cc1c(C(=O)Nc2ccc(-c3nnc4n3CCCCC4)cc2)oc2c1ccc1ccccc12 | -35.9 | -8.5 | 1.4 | 8.9 | -9.8 | 56.0* | -50.5 | 106.1*
CCCn1c(=N)n(CC(=O)c2ccc(OCC(=O)OC)cc2)c2ccccc21 | -4.1 | x | -0.5 | 3.2 | -14.9 | 46.7* | 2.6 | 4.1
Cc1nc(-c2ccc(NC(=O)C3CCCCC3)cc2)cs1 | 6.5 | 28.0 | -1.6 | 29.1 | -5.1 | -207.2 | x | x
CC(=O)Nc1ccc(/C(C)=N/Nc2nc(Nc3ccccc3)nc(N3CCOCC3)n2)cc1 | -5.3 | 15.8 | -2.8 | -4.4 | -9.0 | -10.9 | x | x
COc1ccc(C(=O)COC(=O)c2cc(C)no2)c(OC)c1 | -13.9 | x | 1.2 | -17.2 | 7.9 | 8.1 | x | x
COc1ccc(C(=O)c2no[n+]([O-])c2C(=O)c2ccc(OC)cc2)cc1 | 90.2* | 19.4 | 0.2 | 93.4* | -79.6* | 65.0* | 15.6 | 32.6
SMILES | CF NFkB block | PPC-1+TRAIL kill | hiPSC survival | C8 TRAIL sens | KKLEB tox | HIF-2a block | HIF-2a conf | HIF-1a cs | others
CCOC(=O)Cc1csc(Nc2ccc(Cl)cc2)n1 | -2.8 | 11.4 | -2.4 | 2.1 | 11.8 | 12.7 | x | x
CC(/C=C1\SC(=O)N(CCCC(=O)O)C1=O)=C\c1ccccc1 | 17.0 | 22.6 | -2.4 | 12.2 | 4.9 | 91.1* | 98.8* | 101.0*
O=[N+]([O-])c1cc(S(=O)(=O)N2CCCCCC2)ccc1F | 51.1* | 30.9 | -1.8 | 74.7* | -25.5 | 94.2* | 87.3* | 104.8*
O=C(N/N=C/c1coc2ccc(Cl)cc2c1=O)c1ccncc1 | 45.4 | x | 0.3 | 8.9 | 12.3 | 22.3 | x | x
CCN(CC)S(=O)(=O)c1cc([N+](=O)[O-])ccc1NNC(=O)Nc1ccc(Cl)c(Cl)c1 | 47.8 | 8.7 | 0.9 | 18.6 | -32.3 | 13.7 | x | x | Mdm2 MdmX conf=93.7*
Clc1nnc(N/N=C/c2ccccc2)c2ccccc12 | -27.3 | 40.7 | -2.3 | 43.4 | -14.8 | -267.1 | x | x
CC(=O)/C(=C/c1ccccc1)C(=O)Nc1ccccc1C | 25.9 | 9.7 | -0.8 | 19.2 | -11.7 | 92.4* | 88.3* | 102.6*
COc1ccccc1C(c1c(N)n(C)c(=O)n(C)c1=O)C(C)[N+](=O)[O-] (configuration not stated) | -16.8 | -7.9 | -0.6 | 12.1 | 13.3 | 11.9 | x | x
CCSc1nnc(NC(=O)c2nc(S(=O)(=O)Cc3ccc(F)cc3)ncc2Cl)s1 | 91.7* | x | -0.3 | 23.0 | -97.2* | 87.9* | -29.3 | 96.7*
CCOc1cc(/C=N/N=C(N)N)ccc1OCc1ccc(Cl)cc1 | 6.3 | 50.2* | -4.0 | 86.6* | -24.3 | 97.5* | -11.2 | 107.0*
Cc1ccc(C(C)C)c(OCc2ccc(C(=O)N/N=C/c3ccc(C(=O)O)cc3)cc2)c1 | 7.9 | 12.6 | -0.7 | 15.5 | -1.0 | 67.0* | 81.1* | -13.0
S=C(NCc1ccco1)N1CCN(Cc2ccco2)CC1 | 6.7 | 13.1 | -0.8 | -10.7 | -19.2 | 6.0 | x | x
O=C(N/N=C/c1sc(N2CCOCC2)nc1-c1ccccc1)c1cccc(S(=O)(=O)N2CCCC2)c1 | -26.1 | 2.2 | -0.3 | 13.9 | 5.2 | 32.3 | x | x | Mdm2 MdmX conf=80.0*
Cc1ccccc1C(=O)NN(C)c1nc2ccccc2nc1C(F)(F)F | 10.3 | 18.0 | 5.8 | 16.8 | -7.7 | 5.2 | x | x
CCOC(=O)C1CCCCN1C(=O)CCc1c(C)nc2ncnn2c1C (configuration not stated) | 5.6 | 5.6 | 8.0 | -20.1 | 13.0 | 62.8* | 49.3* | 28.3
